Measurements from the supplement of paper PMC10849652.
About 7,900 targets were measured; listed, in parts, are those with a hit and a random draw of the rest. About 0.6% of all pairs of compound and target were hits.

Key:
Assay in all cases: log2 fold change, soluble protein after heating vs DMSO (PISA); higher = thermal stabilisation; K562 cells, 10 uM, 30 min; active = over 0.2 and 3.5 SD of the protein, either way, in both replicates (recomputed)
[1] = compound: COC1=CC=C(C=C1)CN2C=CC3=C2C=C(C=C3)C(=O)NO
How it was run: (§1)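 Values are thermal stability changes relative to control samples and are taken from duplicates. They are stated as log2 fold changes. Before quantification by TMTpro 16plex LC-MS/MS with equalised channel sums, K562 cells at 2×10^6 cells/mL were treated with 10 μM compound for 30 min, heated in aliquots for 3 min across 48°C-58°C, pooled, extracted in PBS with 0.5% NP-40 at 4°C, and centrifuged at 21,000xg for 90 min to give the soluble supernatant.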

filanesib = compound: CON(C)C(=O)N1N=C(c2cc(F)ccc2F)S[C@@]1(CCCN)c1ccccc1 [filanesib]
How it was run: as §1

zotarolimus = compound: CO[C@H]1C[C@@H]2CC[C@@H](C)[C@@](O)(O2)C(=O)C(=O)N2CCCC[C@H]2C(=O)O[C@H]([C@H](C)C[C@@H]2CC[C@H](n3cnnn3)[C@H](OC)C2)CC(=O)[C@H](C)/C=C(\C)[C@@H](O)[C@@H](OC)C(=O)[C@H](C)C[C@H](C)/C=C/C=C/C=C/1C [zotarolimus]
How it was run: as §1

idasanutlin = compound: COc1cc(C(=O)O)ccc1NC(=O)[C@@H]1N[C@@H](CC(C)(C)C)[C@](C#N)(c2ccc(Cl)cc2F)[C@H]1c1cccc(Cl)c1F [idasanutlin]
How it was run: as §1

alisertib = compound: COc1cc(Nc2ncc3c(n2)-c2ccc(Cl)cc2C(c2c(F)cccc2OC)=NC3)ccc1C(=O)O [alisertib]
How it was run: as §1

[2] = compound: COc1cc2nc(-c3cc(F)ccc3O)nc(N[C@@H]3CNC[C@H]3C(C)(C)O)c2cc1OC
How it was run: as §1

gefitinib = compound: COc1cc2ncnc(Nc3ccc(F)c(Cl)c3)c2cc1OCCCN1CCOCC1 [gefitinib]
How it was run: as §1

[3] = compound: COc1cccc2cc(-c3nc([C@H]4CC[C@H](C(=O)O)CC4)n4ncnc(N)c34)[nH]c12
How it was run: as §1

lapatinib = compound: CS(=O)(=O)CCNCc1ccc(-c2ccc3ncnc(Nc4ccc(OCc5cccc(F)c5)c(Cl)c4)c3c2)o1 [lapatinib]
How it was run: as §1

pictilisib = compound: CS(=O)(=O)N1CCN(Cc2cc3nc(-c4cccc5[nH]ncc45)nc(N4CCOCC4)c3s2)CC1 [pictilisib]
How it was run: as §1

[4] = compound: CS(=O)(=O)c1ccc(-c2cnc(N)c(C(=O)Nc3ccccc3)n2)cc1
How it was run: as §1

crizotinib = compound: C[C@@H](Oc1cc(-c2cnn(C3CCNCC3)c2)cnc1N)c1c(Cl)ccc(F)c1Cl [crizotinib]
How it was run: as §1

[5] = compound: C[C@@H]1COCCN1C2=NC(=NC(=C2)C3(CC3)S(=O)(=O)C)C4=C5C=CNC5=CC=C4
How it was run: as §1

[6] = compound: C[C@H](C1=CC=C(C=C1)C(=O)NC2=C3C=CNC3=NC=C2)N
How it was run: as §1

duvelisib = compound: C[C@H](Nc1ncnc2nc[nH]c12)c1cc2cccc(Cl)c2c(=O)n1-c1ccccc1 [duvelisib]
How it was run: as §1

gandotinib = compound: Cc1cc(Nc2cc(CN3CCOCC3)c3nc(C)c(Cc4ccc(Cl)cc4F)n3n2)n[nH]1 [gandotinib]
How it was run: as §1

tozasertib = compound: Cc1cc(Nc2cc(N3CCN(C)CC3)nc(Sc3ccc(NC(=O)C4CC4)cc3)n2)n[nH]1 [tozasertib]
How it was run: as §1

[7] = compound: Cc1cc(SCc2sc(-c3ccc(C(F)(F)F)cc3)nc2C)ccc1OCC(=O)O
How it was run: as §1

doramapimod = compound: Cc1ccc(-n2nc(C(C)(C)C)cc2NC(=O)Nc2ccc(OCCN3CCOCC3)c3ccccc23)cc1 [doramapimod]
How it was run: as §1

ispinesib = compound: Cc1ccc(C(=O)N(CCCN)[C@@H](c2nc3cc(Cl)ccc3c(=O)n2Cc2ccccc2)C(C)C)cc1 [ispinesib]
How it was run: as §1

Measured: log2 fold change

UHRF1BP1 (UniProt Q6BDS2)
UniProt Q6BDS2, sequence (Q6BDS2 whole entry, looked up): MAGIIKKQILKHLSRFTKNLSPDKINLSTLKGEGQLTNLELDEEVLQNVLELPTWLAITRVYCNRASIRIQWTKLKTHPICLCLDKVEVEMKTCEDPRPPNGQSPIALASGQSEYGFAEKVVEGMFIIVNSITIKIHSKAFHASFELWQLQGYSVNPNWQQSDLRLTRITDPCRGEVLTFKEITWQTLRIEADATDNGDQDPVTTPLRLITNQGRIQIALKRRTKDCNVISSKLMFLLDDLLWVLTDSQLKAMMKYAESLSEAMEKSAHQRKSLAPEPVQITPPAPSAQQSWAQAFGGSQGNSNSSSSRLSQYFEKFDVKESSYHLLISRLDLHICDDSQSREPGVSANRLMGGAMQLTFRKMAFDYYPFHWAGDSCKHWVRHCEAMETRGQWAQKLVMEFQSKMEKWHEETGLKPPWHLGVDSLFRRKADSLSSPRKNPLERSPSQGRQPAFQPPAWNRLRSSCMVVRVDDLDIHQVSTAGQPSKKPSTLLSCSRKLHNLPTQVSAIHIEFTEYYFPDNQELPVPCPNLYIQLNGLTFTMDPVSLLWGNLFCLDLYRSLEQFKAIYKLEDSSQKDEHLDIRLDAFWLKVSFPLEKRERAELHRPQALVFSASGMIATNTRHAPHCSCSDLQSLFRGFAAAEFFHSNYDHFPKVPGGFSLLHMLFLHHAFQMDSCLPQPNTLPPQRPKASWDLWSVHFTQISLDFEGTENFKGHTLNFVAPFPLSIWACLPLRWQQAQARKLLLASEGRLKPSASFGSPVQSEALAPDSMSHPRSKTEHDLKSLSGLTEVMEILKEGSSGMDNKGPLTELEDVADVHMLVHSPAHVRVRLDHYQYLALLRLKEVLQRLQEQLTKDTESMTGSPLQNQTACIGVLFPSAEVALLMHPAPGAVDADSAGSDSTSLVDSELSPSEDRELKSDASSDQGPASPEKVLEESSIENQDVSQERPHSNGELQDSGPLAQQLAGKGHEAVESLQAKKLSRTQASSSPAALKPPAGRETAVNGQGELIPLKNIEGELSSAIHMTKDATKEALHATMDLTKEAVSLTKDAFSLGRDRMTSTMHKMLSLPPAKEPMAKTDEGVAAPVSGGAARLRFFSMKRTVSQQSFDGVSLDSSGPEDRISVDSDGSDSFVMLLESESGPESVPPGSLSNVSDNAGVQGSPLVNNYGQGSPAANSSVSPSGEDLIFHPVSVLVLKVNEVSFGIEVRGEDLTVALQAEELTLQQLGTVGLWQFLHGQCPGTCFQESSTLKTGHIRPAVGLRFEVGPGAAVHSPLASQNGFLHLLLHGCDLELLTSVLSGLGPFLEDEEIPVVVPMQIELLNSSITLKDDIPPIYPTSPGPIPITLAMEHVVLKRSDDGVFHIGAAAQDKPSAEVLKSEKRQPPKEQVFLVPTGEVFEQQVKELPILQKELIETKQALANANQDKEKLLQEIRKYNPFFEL
inactive: [1] -0.025 | filanesib 0.079 | zotarolimus 0.161 | idasanutlin -0.029 | alisertib -0.033 | [2] 0.104 | gefitinib 0.045 | [3] 0.037 | lapatinib 0.038 | pictilisib 0.032 | [4] 0.003 | crizotinib 0.086 | [5] 0.001 | [6] -0.009 | duvelisib 0.124 | gandotinib -0.004 | tozasertib -0.014 | [7] -0.014 | doramapimod 0.014 | ispinesib 0.12

VPS39 (UniProt Q96JC1)
UniProt Q96JC1, sequence (Q96JC1 whole entry, looked up): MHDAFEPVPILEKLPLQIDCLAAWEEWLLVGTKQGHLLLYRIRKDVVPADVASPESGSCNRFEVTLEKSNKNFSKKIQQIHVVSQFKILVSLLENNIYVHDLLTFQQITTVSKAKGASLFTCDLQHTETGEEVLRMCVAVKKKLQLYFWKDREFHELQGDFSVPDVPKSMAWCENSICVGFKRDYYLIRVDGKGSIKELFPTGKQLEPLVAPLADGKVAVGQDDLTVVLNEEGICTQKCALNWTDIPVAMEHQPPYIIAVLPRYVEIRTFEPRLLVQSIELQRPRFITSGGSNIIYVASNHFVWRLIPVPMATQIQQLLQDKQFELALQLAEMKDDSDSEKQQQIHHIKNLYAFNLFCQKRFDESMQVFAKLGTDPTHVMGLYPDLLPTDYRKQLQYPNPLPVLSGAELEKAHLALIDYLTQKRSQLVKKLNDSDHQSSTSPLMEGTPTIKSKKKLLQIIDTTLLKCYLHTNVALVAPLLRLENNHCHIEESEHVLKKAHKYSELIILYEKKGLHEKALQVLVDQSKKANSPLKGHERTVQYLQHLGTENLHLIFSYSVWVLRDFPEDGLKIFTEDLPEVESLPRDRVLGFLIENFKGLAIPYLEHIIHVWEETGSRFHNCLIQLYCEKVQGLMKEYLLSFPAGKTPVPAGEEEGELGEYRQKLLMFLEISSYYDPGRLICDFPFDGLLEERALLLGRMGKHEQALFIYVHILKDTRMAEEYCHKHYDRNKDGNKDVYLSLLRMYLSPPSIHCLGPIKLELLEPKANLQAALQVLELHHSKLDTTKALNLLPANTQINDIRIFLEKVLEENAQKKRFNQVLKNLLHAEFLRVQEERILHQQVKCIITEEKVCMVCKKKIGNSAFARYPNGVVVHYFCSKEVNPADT
active: crizotinib -0.239
inactive: [1] -0.038 | filanesib -0.119 | zotarolimus 0.023 | idasanutlin -0.028 | alisertib -0.012 | [2] 0.021 | gefitinib 0.051 | [3] -0.059 | lapatinib -0.012 | pictilisib -0.035 | [4] -0.037 | [5] 0.026 | [6] 0.021 | duvelisib 0.011 | gandotinib -0.126 | tozasertib -0.033 | [7] 0.025 | doramapimod 0.008 | ispinesib -0.187

TOMM5 isoform 2 (UniProt Q8N4H5)
UniProt Q8N4H5, sequence (Q8N4H5 whole entry, looked up): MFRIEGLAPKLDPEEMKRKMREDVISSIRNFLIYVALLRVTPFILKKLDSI
inactive: [1] -0.027 | filanesib 0.079 | zotarolimus 0.045 | idasanutlin 0.137 | alisertib -0.141 | [2] -0.021 | gefitinib 0.073 | [3] 0.044 | lapatinib -0.016 | pictilisib -0.086 | [4] 0.043 | crizotinib 0.139 | [5] 0.124 | [6] -0.053 | duvelisib 0.075 | gandotinib 0.136 | tozasertib -0.008 | [7] -0.023 | doramapimod -0.078 | ispinesib -0.051

TRIP10 (UniProt Q15642)
inactive: [1] 0.054 | filanesib 0.01 | zotarolimus -0.007 | idasanutlin -0.061 | alisertib -0.026 | [2] 0.083 | gefitinib -0.014 | [3] -0.04 | lapatinib 0.021 | pictilisib 0.033 | [4] 0.08 | crizotinib -0.009 | [5] -0.085 | [6] -0.026 | duvelisib 0.005 | gandotinib 0.044 | tozasertib -0.003 | [7] 0.038 | doramapimod -0.036 | ispinesib -0.021

TOE1 (UniProt Q96GM8)
inactive: [1] -0.06 | filanesib 0.246 | zotarolimus 0.023 | idasanutlin 0.032 | alisertib -0.075 | [2] 0.039 | gefitinib 0.014 | [3] -0.162 | lapatinib 0.076 | pictilisib -0.054 | [4] 0.013 | crizotinib 0 | [5] -0.221 | [6] 0.211 | duvelisib -0.01 | gandotinib 0.219 | tozasertib 0.041 | [7] 0.066 | doramapimod 0.065 | ispinesib -0.021

WDHD1 (UniProt O75717)
UniProt O75717, sequence (O75717 whole entry, looked up): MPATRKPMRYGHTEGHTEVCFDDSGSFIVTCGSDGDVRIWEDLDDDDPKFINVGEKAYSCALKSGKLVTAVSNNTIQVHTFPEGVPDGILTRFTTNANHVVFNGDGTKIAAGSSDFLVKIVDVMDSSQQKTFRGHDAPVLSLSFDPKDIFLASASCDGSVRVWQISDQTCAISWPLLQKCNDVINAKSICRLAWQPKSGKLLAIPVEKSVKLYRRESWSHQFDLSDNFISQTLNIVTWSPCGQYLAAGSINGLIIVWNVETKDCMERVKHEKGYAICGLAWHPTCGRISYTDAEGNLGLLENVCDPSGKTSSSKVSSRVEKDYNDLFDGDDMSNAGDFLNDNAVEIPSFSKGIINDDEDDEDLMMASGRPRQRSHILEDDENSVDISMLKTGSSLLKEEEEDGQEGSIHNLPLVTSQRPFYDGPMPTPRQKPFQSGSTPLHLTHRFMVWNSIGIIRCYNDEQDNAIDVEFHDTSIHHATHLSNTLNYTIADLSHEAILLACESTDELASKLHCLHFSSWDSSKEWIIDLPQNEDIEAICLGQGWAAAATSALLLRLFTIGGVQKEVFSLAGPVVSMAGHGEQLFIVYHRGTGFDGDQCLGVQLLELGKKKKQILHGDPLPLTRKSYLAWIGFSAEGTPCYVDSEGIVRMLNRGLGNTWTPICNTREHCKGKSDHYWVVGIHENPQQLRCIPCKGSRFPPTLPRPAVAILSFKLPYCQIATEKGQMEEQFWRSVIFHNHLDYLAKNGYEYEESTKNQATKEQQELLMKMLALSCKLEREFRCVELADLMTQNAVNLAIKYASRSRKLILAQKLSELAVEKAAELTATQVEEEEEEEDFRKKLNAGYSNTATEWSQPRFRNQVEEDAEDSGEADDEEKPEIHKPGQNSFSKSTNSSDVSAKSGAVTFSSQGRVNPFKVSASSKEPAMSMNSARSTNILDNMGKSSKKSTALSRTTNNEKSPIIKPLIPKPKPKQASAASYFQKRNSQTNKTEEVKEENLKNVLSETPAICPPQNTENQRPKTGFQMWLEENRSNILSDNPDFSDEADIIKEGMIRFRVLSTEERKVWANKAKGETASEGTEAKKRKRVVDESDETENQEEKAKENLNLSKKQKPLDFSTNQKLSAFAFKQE
inactive: [1] 0.013 | filanesib -0.003 | zotarolimus 0.031 | idasanutlin 0.005 | alisertib 0.036 | [2] 0.011 | gefitinib 0.013 | [3] -0.012 | lapatinib 0.006 | pictilisib -0.015 | [4] 0.038 | crizotinib 0.021 | [5] 0.098 | [6] -0.025 | duvelisib 0.109 | gandotinib -0.029 | tozasertib 0.09 | [7] 0.109 | doramapimod -0.093 | ispinesib 0.042

WEE1 (UniProt P30291)
UniProt P30291, sequence (P30291 whole entry, looked up): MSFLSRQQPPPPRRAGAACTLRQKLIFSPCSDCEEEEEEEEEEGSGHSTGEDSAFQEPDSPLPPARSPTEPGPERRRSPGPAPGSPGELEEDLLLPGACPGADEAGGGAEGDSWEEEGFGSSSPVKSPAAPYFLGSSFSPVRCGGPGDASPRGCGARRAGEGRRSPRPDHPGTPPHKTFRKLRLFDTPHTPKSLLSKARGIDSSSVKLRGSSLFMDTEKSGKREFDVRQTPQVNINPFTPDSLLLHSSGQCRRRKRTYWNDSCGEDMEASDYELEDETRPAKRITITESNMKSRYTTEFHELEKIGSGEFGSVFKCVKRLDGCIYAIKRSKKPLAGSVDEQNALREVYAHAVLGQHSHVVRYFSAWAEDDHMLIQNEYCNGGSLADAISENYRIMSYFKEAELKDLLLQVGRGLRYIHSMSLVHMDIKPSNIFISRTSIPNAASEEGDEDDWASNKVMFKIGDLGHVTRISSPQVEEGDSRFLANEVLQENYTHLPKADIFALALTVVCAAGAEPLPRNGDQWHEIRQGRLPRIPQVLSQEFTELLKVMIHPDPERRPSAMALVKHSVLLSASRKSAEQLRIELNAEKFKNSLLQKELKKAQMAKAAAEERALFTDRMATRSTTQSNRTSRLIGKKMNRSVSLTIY
active: [5] -1.07
inactive: [1] -0.157 | filanesib 0.217 | zotarolimus -0.068 | idasanutlin 0.356 | alisertib -0.322 | [2] 0.039 | gefitinib -0.083 | [3] -0.615 | lapatinib 0.125 | pictilisib -0.095 | [4] -0.3 | crizotinib -0.025 | [6] 0.094 | duvelisib 0.026 | gandotinib 0.247 | tozasertib -0.5 | [7] -0.049 | doramapimod 0.026 | ispinesib 0.046

TMEM120A (UniProt Q9BXJ8)
UniProt Q9BXJ8, sequence (Q9BXJ8 whole entry, looked up): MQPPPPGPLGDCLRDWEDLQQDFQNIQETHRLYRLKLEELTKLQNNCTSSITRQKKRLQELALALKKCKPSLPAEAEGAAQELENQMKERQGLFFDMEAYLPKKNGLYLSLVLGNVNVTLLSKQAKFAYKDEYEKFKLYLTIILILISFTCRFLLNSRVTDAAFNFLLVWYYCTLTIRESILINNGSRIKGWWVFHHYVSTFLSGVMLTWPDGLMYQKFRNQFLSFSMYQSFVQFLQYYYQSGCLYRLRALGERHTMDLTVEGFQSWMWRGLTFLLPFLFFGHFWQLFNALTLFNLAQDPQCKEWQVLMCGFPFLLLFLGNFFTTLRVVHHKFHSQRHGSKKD
inactive: [1] -0.2 | filanesib -0.049 | zotarolimus 0.038 | idasanutlin -0.217 | alisertib -0.08 | [2] -0.08 | gefitinib 0.113 | [3] -0.02 | lapatinib 0.06 | pictilisib -0.094 | [4] -0.137 | crizotinib 0.096 | [5] 0.175 | [6] -0.11 | duvelisib -0.009 | gandotinib -0.125 | tozasertib -0.01 | [7] -0.055 | doramapimod -0.077 | ispinesib 0.033
